Rows were chosen to be rich in hits. Some 1.7% of all compounds tested hit in one or more screens of this group.
Coupling enz – coupling enzyme interference in Giardia aldolase counter-screen. 290,000 compounds, 0.67% hits. coupling enzyme system counterscreen, AmpLite Red fluorescence. AID 2472. activity change, negative = inhibition, % at 58.2 µM, hits read low; in the data active means activity change below about -30%
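Coupling enzymes only (glyceraldehyde-3-phosphate) + compound, at 57.5 uM final, 10 min RT; add substrate/coupling/AmpLite Red mix, 20 min RT; fluorescence ex 525/em 598 nm. Actives flag coupling-system interference.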
KCNH2 3.1 block – inhibitors of human KCNH2 3.1 potassium channel isoform | activity change, % (tested at about 1.8 µM) | 340,000 compounds, 0.95% hits | AID 720553 | U2OS KCNH2 3.1, thallium flux FluxOr; hits give low values;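 active means maximum activity change below -70%; inconclusive means maximum activity change from -70% to -50%; inactive means maximum activity change above -50%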;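 further: thallium influx rate constant from kinetic fluorescence after stimulation buffer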
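Measured as rate of thallium-driven FluxOr signal in transduced U2OS cells carrying the 3.1 channel, read kinetically for 2 min upon stimulation; values are rate constants scaled to DMSO control wells.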
USP1 inh – inhibitors of human USP1/UAF1 deubiquitinase; O94782; recombinant USP1/UAF1, Ub-Rhodamine cleavage fluorescence; Potency, µM (series often up to 57.1 µM), without a hit: top-dose activity change, negative = inhibition, usual class: inhibitors; 390,000 compounds, 0.23% hits; AID 743255; active means well fitted inhibition curve with a large enough effect; inconclusive means small, poorly fitted or top-dose-only effect; inactive means no such curve, though single readings can be large or run the other way; further: potency means the concentration at half of the fitted maximal effect; nearly all actives have a fitted effect of over 60% in size
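USP1/UAF1 complex at 1 nM was preincubated with compound for 15 min at room temperature, then Ub-Rho substrate (150nM final) was added. Fluorescence (480/540 nm) was read kinetically, 6 reads every 60 seconds.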
hERG WT inh – blocks the wildtype human KCNH2 potassium channel; Q12809; U2OS, BacMam KCNH2, thallium flux FluxOr; hits give low values; activity change, % at 1.84 µM; 340,000 compounds, 0.37% hits; AID 720551;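 active means maximum activity change below -70%; inconclusive means maximum activity change between -70% and -50%; inactive means maximum activity change above -50%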
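U2OS cells transduced with wild-type KCNH2 virus are loaded with FluxOr dye for 45 min, and thallium flux is measured in kinetic reads before and after stimulation buffer. Rate constants are normalized to DMSO controls.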
Giardia killer – Giardia lamblia killing; 340,000 compounds, 0.15% hits; Giardia lamblia trophozoite viability; AID 540267; activity change, % at 7.66 µM, hits read low; in the data active means activity change below about -80%; inconclusive means between about -30% and that limit;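 further: parasites exposed to compound for two days anaerobically before the ATP read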
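Luminescent ATP signal served as the viability read-out, measured 15-30 min after adding ATP detection reagent to trophozoites that had been incubated with compounds for 48 hrs at 37 deg C anaerobically at 100 cells/well.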
* hit, by the source's call; u = inconclusive; x = not tested or not shown. On the % scale 0 is the no-effect control and ±100 the full control effect.

SMILES	Coupling enz	KCNH2 3.1 block	USP1 inh	hERG WT inh	Giardia killer
COc1ccc(C2=NC(C)(C)N(CC(=O)Nc3ccc(F)c(F)c3)C2=O)cc1	x	x	-21%	x	x
O=C(Nc1ccnn1C1CCN(Cc2ccc(OC(F)F)cc2)CC1)C1CCCC1	x	-83*	-11%	-102*	-23
CCN(CC)S(=O)(=O)c1ccc2c(c1)N(CC(=O)N1CCN(c3ccc(F)cc3)CC1)C(=O)CO2	x	x	5%	x	x
CCCCn1c(NS(=O)(=O)c2ccccc2)c(S(=O)(=O)c2ccc(C)cc2)c2nc3ccccc3nc21	-32*	-3	28µM*	-13	-16
O=C(NC1CCCCC1)/C(=C/c1ccc(Cl)cc1)NC(=O)c1ccccc1	x	x	-8%	x	x
CC(=O)OCC(NC(=O)C(CCCCNC(=O)OCc1ccccc1)NC(=O)OC(C)(C)C)C1OC(n2cc(F)c(=O)[nH]c2=O)C(OC(C)=O)C1OC(C)=O (configuration not stated)	6	x	x	x	9
CC1CCN(C(c2ccc(F)cc2)c2sc3nc(-c4ccco4)nn3c2O)CC1 (configuration not stated)	x	x	-17%	x	x
O=C(N/N=C/c1c(O)ccc2ccccc12)Nc1ccccc1	x	-8	-14%	2	-3
CN(Cc1ccccc1)c1ccc(-c2nc(-c3ccncc3)no2)cc1[N+](=O)[O-]	x	x	-9%	x	x
COc1ccc(COc2ccc3ccc(=O)oc3c2)cc1	-5	-27	-9%	10	u
Cc1cc(NC(=O)c2ccccc2F)ccc1-c1nc2ccccc2s1	x	x	-2%	x	x
C/C(Cn1cnc([N+](=O)[O-])n1)=N\NC(=O)c1ccncc1	-4	-4	-13%	29	-25
Cc1cccc(N2C(=O)c3cccc4c(N(C)CCO)ccc(c34)C2=O)c1	-6	-12	28µM*	-33	2
COc1ccc(NC(=O)c2c([N+](=O)[O-])c(C(C)(C)C)nn2C)cc1	0	-81*	-9%	-12	-2
S=c1[nH]nc(-c2ccccc2)n1/N=C/c1cccc(Br)c1	12	-93*	u	-3	-10
COC(=O)Cc1cc(=O)n2[nH]c(C(F)(F)F)nc2n1	-34*	-3	-23%	-20	-4
CCc1ccc(NC(=O)NCC2CCN(Cc3cccc(Cl)c3)CC2)cc1	2	-91*	-1%	16	-2
CCCCNC(=O)c1cc(-c2cccnc2)nc2ccc(S(=O)(=O)NCCCC)cc12	x	x	-23%	x	x
CN(CCO)c1nc(N)c2c(N)nc3c(c2c1C#N)CC(=O)N3C1CCCC1	-38*	x	x	x	x
COc1ccc(CNC(=O)CC2N=C3c4ccccc4N=C(SCC(=O)Nc4ccc(C(C)C)cc4)N3C2=O)cc1 (configuration not stated)	x	x	-7%	x	x
CCCCC(CC)C(=O)Nc1ncc([N+](=O)[O-])s1 (configuration not stated)	2	-7	1%	2	-91*
CCCCn1c(=N)n(CC(O)COc2ccc(C)cc2)c2ccccc21 (configuration not stated)	0	-90*	-18%	-83*	-3
Cn1nnnc1SCCNCc1ccc(Cl)cc1	3	-95*	-13%	0	-10
O=C(Nc1cccc(Cl)c1)OCC#CCCl	-38*	x	x	x	x
OC(Cc1nc2ccccc2[nH]1)c1ccccc1Cl (configuration not stated)	-2	-74*	-7%	-10	-5
Cc1ccc(C)c(CN2CCC(CNC(=O)Nc3cccc(Cl)c3C)CC2)c1	2	-23	-15%	7	9
COc1ccccc1OCc1ccc(C(=O)Nc2cc(OC)c(OC)c(OC)c2)o1	-2	14	-29%	-129*	-2
COc1cccc(-n2ccnc2SCC(=O)Nc2cccc(C)c2C)c1	x	x	-33%	x	x
Cc1oc2c(c1C(=O)O)C(=O)c1ccccc1C2=O	-29	0	28µM*	18	u
CCCCN(C)CCCNC(=O)c1cn(CC)c2ccc(S(=O)(=O)N3CCc4ccccc4C3)cc2c1=O	2	-91*	4%	u	9

Assay outcomes: PubChem BioAssay, National Center for Advancing Translational Sciences (NCATS)
